Measurements published in PubChem BioAssay AID1159580 (chemical genetic matrix, 2015).
Values joined by “and” are separate entries in the source; they are usually repeats but may differ in a detail not shown here. Equal entries are not always repeated. Hit rate of the full screen: of about 5,500 compounds, about 2,000 (36%) were called active. Roughly 18% stayed inconclusive and do not appear here. No stated cut-off is given here; in the data, active means normalized growth mostly below about 0.91 (no sharp cut-off); inconclusive means no clear call, values can overlap the other calls; inactive means mostly above about 0.92. The list shows a part of the results.

Assay: chemical genetic growth profiling, strain panel (AID 1159580);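 further: tested at 20 µM; growth read once vehicle control cultures reached saturation at 30 °C; 1 = growth at the plate median or of vehicle wells; lower values mean less growth of the strain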
Settings: S. cerevisiae deletion strains, growth OD

Measured: normalized growth

CCCC(=O)Nc1ccc(OCC(O)CNC(C)C)c(C(C)=O)c1 (stereo unspecified)
inactive: locus YAL013W, strain DEP1, active compounds read low 1.02 | locus YAL021C, strain ccr4, active compounds read low 1 | locus YAL026C, strain drs2, active compounds read low 1.03 | locus YAL030W, strain snc1, active compounds read low 1.02 | locus YBL061C, strain skt5, active compounds read low 1.02 | locus YBR009C, strain hhf1, active compounds read low 1 | locus YBR021W, strain FUR4, active compounds read low 1.02 | locus YBR023C, strain chs3, active compounds read low 1.02 | locus YBR171W, strain sec66, active compounds read low 1.02 | locus YBR229C, strain ROT2, active compounds read low 1.01 | locus YBR231C, strain swc5, active compounds read low 1.04 | locus YBR279W, strain paf1, active compounds read low 1.02 | locus YCL011C, strain gbp2, active compounds read low 1.03 | locus YCL016C, strain dcc1, active compounds read low 1.03 | locus YCL029C, strain bik1, active compounds read low 1.02 | locus YCL069W, strain vba3, active compounds read low 1.02 | locus YCR088W, strain abp1, active compounds read low 1.01 | locus YDL005C, strain med2, active compounds read low 1.01 | locus YDL035C, strain GPR1, active compounds read low 1.02 | locus YDL040C, strain nat1, active compounds read low 1 | locus YDL074C, strain BRE1, active compounds read low 1.05 | locus YDL101C, strain DUN1, active compounds read low 1.02 | locus YDL134C, strain PPH21, active compounds read low 1.01 | locus YDL185W, strain tfp1, active compounds read low 1.02 | locus YDL192W, strain arf1, active compounds read low 1.02 | locus YDR001C, strain nth1, active compounds read low 1.02 | locus YDR069C, strain doa4, active compounds read low 1.01 | locus YDR101C, strain arx1, active compounds read low 1.01 | locus YDR137W, strain rgp1, active compounds read low 1.01 | locus YDR150W, strain NUM1, active compounds read low 1.02 | locus YDR159W, strain sac3, active compounds read low 0.984 | locus YDR162C, strain NBP2, active compounds read low 1.01 | locus YDR195W, strain ref2 0.999 | locus YDR297W, strain sur2, active compounds read low 1.01 | locus YDR318W, strain mcm21, active compounds read low 1.02 | locus YDR334W, strain swr1, active compounds read low 1.01 | locus YDR335W, strain msn5, active compounds read low 1.01 | locus YDR388W, active compounds read low 1.01 | locus YDR392W, strain spt3, active compounds read low 0.995 | locus YDR502C, strain sam2, active compounds read low 1.02 | locus YEL003W, strain gim4, active compounds read low 1.02 | locus YEL037C, strain rad23, active compounds read low 1.02 | locus YEL061C, strain CIN8 (second series), active compounds read low 1.04 | locus YEL061C, strain CIN8, active compounds read low 1.01 | locus YER015W, strain faa2, active compounds read low 1.01 | locus YER016W, strain bim1, active compounds read low 1.03 | locus YER110C, active compounds read low 1.02 | locus YER111C, strain swi4, active compounds read low 1.01 | locus YER155C, strain BEM2 (second series), active compounds read low 0.985 | locus YER155C, strain BEM2, active compounds read low 1.02 | locus YER167W, strain BCK2, active compounds read low 1.04 | locus YFR010W, strain ubp6, active compounds read low 1.01 | locus YGL078C, strain dbp3, active compounds read low 1.01 | locus YGL086W, strain mad1, active compounds read low 0.996 | locus YGL167C, strain pmr1, active compounds read low 1.02 | locus YGL173C, strain kem1, active compounds read low 1.02 | locus YGL227W, strain vid30, active compounds read low 1.03 | locus YGL240W, strain doc1, active compounds read low 0.984 | locus YGL248W, strain PDE1, active compounds read low 1.01 | locus YGL253W, strain hxk2, active compounds read low 1.01 | locus YGR078C, strain PAC10, active compounds read low 1.03 | locus YGR135W, strain pre9, active compounds read low 1.02 | locus YGR229C, strain SMI1, active compounds read low 1.03 | locus YGR252W, strain gcn5, active compounds read low 0.965 | locus YHR013C, strain ard1, active compounds read low 1.02 | locus YHR027C, strain rpn1, active compounds read low 1.02 | locus YHR030C, strain SLT2, active compounds read low 1.01 and 1.04 | locus YHR079C, strain IRE1 (second series), active compounds read low 1.02 | locus YHR079C, strain IRE1, active compounds read low 1.01 | locus YHR094C, strain hxt1, active compounds read low 1.01 | locus YHR129C, strain ARP1, active compounds read low 1.01 | locus YHR142W, strain chs7, active compounds read low 1.04 | locus YHR200W, strain rpn10, active compounds read low 1.02 | locus YIL066C, strain RNR3, active compounds read low 1.02 | locus YIL073C, strain SPO22, active compounds read low 1.05 | locus YIL125W, strain kgd1, active compounds read low 1.01 | locus YIR030C, strain dcg1, active compounds read low 1.02 | locus YJL092W, strain hpr5, active compounds read low 1.01 | locus YJL095W, strain BCK1 (second series), active compounds read low 1.02 | locus YJL095W, strain BCK1, active compounds read low 1.03 and 1.01 | locus YJL115W, strain asf1, active compounds read low 1.01 | locus YJL129C, strain trk1, active compounds read low 1.01 | locus YJL134W, strain LCB3, active compounds read low 1.01 | locus YJL154C, strain vps35, active compounds read low 1.01 | locus YJL164C, strain tpk1, active compounds read low 0.999 | locus YJL166W, strain qcr8, active compounds read low 1.01 | locus YJL168C, strain set2, active compounds read low 1.02 | locus YJL187C, strain SWE1 (second series), active compounds read low 1.02 | locus YJL187C, strain SWE1, active compounds read low 1.02 | locus YJR043C, strain POL32, active compounds read low 1.05 | locus YJR066W, strain TOR1, active compounds read low 0.957
